In the supplement of paper PMC10849652:
About 7,900 targets were measured; listed, in parts, are those with a hit and a random draw of the rest. About 0.6% of all pairs of compound and target were hits. A number with no mark means an inactive call.

What was measured:
Test in all cases: log2 fold change, soluble protein after heating vs DMSO (PISA); higher = thermal stabilisation; K562 cells, 10 uM, 30 min; active = over 0.2 and 3.5 SD of the protein, either way, in both replicates (recomputed)
IRAK-1-4 Inhibitor I = compound: C1COCCN1CCN2C3=CC=CC=C3N=C2NC(=O)C4=CC(=CC=C4)[N+](=O)[O-] [IRAK-1-4 Inhibitor I]
In short: (§1)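 Thermal stability values are relative to control samples and come from duplicates. They are expressed as log2 fold changes. For measurement, K562 cells (2×10^6 cells/mL) received 10 μM compound for 30 min, and aliquots were heated for 3 min over 48°C-58°C, pooled, and extracted at 4°C in PBS with 0.5% NP-40. Soluble protein, the supernatant after 21,000xg for 90 min, was quantified by TMTpro 16plex LC-MS/MS with equalised channel sums.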

ibrutinib = compound: C=CC(=O)N1CCC[C@@H](n2nc(-c3ccc(Oc4ccccc4)cc3)c3c(N)ncnc32)C1 [ibrutinib]
In short: as §1

[1] = compound: CC(=O)c1cnc2ccc(-c3cc(Cl)c(O)c(Cl)c3)nc2c1N[C@H]1CC[C@H](CN(C)C)CC1
In short: as §1

ralimetinib = compound: CC(C)(C)Cn1c(N)nc2ccc(-c3[nH]c(C(C)(C)C)nc3-c3ccc(F)cc3)nc21 [ralimetinib]
In short: as §1

[2] = compound: CC(C)(O)CC(=O)NCCn1ccc2ncnc(Nc3ccc(Oc4cccc(C(F)(F)F)c4)c(Cl)c3)c21
In short: as §1

[3] = compound: CC(C)C1=C2N=C(C=C(N2N=C1)NCC3=CC=CC=C3)NCCCCCCN
In short: as §1

[4] = compound: CC(C)C[C@@H](C=O)NC(=O)[C@H](CC(C)C)NC(=O)[C@H](CC(C)C)NC(=O)OCc1ccccc1
In short: as §1

pinometostat = compound: CC(C)N(C[C@H]1O[C@@H](n2cnc3c(N)ncnc32)[C@H](O)[C@@H]1O)[C@H]1C[C@@H](CCc2nc3cc(C(C)(C)C)ccc3[nH]2)C1 [pinometostat]
In short: as §1

[5] = compound: CC1=C(C(CC(=O)N1)C2=CC=C(C=C2)C(F)(F)F)C(=O)NC3=C(C=C4C(=C3)C=NN4)F
In short: as §1

[6] = compound: CC1=C(C2=C(C=C1)C(=O)C3=CC=CC=C3N2CCCN)C
In short: as §1

Sequence of UniProt P27105 (P27105 whole entry, looked up): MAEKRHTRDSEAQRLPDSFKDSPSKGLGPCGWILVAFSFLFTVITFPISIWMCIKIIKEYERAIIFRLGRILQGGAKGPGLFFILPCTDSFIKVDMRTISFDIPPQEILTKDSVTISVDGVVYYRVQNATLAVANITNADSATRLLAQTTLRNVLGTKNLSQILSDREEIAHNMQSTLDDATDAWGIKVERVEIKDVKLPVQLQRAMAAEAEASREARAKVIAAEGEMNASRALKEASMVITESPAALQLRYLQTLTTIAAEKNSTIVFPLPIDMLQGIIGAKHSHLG
Sequence of UniProt Q13573 (Q13573 whole entry, looked up): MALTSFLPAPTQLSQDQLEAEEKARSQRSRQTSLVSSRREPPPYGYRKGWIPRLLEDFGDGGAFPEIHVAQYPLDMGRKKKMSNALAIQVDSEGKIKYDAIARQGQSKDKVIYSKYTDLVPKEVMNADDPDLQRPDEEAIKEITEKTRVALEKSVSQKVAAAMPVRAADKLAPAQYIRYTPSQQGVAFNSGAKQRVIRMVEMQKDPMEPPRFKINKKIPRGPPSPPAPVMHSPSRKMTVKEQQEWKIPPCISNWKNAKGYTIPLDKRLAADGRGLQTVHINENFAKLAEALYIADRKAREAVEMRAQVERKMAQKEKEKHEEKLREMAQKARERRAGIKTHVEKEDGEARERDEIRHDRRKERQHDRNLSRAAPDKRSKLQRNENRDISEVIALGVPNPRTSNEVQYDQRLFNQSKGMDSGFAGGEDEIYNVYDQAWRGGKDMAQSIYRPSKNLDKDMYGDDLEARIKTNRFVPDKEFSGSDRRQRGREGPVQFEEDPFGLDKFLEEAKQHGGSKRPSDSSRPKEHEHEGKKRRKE
Sequence of UniProt P08579 (P08579 whole entry, looked up): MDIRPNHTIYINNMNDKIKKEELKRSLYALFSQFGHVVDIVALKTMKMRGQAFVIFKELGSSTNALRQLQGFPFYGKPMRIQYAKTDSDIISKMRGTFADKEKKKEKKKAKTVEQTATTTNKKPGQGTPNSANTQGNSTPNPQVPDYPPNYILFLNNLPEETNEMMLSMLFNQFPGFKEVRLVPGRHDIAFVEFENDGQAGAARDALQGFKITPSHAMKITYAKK
Sequence of UniProt O60749 (O60749 whole entry, looked up): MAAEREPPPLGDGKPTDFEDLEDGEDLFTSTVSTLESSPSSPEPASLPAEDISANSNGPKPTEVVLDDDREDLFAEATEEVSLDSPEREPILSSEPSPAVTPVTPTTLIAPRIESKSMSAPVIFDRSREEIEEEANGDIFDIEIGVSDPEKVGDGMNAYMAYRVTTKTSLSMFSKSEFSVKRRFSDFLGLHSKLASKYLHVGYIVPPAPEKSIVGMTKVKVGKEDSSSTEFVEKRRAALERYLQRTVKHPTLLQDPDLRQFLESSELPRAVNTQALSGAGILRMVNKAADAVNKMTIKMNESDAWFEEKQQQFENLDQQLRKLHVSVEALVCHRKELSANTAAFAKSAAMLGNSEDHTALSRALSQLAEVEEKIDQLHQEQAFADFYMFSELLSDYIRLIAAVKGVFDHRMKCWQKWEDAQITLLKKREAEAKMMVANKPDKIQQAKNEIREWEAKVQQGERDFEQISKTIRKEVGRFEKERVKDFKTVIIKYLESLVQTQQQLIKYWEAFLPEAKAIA
Sequence of UniProt Q02447 (Q02447 whole entry, looked up): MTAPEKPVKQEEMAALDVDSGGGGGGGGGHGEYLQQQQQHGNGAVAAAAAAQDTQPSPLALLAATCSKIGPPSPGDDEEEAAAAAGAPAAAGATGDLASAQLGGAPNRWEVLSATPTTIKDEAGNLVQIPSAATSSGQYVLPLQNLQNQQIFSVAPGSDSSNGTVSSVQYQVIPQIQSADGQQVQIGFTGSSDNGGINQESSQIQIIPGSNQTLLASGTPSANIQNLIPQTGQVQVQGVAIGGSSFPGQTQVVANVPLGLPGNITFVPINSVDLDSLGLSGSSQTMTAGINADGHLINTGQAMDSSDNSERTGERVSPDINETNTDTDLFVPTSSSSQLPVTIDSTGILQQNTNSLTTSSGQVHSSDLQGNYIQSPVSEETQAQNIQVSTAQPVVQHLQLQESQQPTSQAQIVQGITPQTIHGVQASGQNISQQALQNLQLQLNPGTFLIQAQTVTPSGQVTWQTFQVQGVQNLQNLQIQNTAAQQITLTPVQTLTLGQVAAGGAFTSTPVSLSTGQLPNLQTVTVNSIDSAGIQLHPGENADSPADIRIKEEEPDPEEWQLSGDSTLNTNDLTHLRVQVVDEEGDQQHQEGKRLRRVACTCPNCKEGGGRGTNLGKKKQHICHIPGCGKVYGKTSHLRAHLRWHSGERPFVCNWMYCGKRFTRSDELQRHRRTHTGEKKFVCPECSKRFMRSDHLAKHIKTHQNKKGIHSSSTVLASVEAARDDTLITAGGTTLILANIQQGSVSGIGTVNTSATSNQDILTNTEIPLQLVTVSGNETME
Sequence of UniProt Q9Y5B9 (Q9Y5B9 whole entry, looked up): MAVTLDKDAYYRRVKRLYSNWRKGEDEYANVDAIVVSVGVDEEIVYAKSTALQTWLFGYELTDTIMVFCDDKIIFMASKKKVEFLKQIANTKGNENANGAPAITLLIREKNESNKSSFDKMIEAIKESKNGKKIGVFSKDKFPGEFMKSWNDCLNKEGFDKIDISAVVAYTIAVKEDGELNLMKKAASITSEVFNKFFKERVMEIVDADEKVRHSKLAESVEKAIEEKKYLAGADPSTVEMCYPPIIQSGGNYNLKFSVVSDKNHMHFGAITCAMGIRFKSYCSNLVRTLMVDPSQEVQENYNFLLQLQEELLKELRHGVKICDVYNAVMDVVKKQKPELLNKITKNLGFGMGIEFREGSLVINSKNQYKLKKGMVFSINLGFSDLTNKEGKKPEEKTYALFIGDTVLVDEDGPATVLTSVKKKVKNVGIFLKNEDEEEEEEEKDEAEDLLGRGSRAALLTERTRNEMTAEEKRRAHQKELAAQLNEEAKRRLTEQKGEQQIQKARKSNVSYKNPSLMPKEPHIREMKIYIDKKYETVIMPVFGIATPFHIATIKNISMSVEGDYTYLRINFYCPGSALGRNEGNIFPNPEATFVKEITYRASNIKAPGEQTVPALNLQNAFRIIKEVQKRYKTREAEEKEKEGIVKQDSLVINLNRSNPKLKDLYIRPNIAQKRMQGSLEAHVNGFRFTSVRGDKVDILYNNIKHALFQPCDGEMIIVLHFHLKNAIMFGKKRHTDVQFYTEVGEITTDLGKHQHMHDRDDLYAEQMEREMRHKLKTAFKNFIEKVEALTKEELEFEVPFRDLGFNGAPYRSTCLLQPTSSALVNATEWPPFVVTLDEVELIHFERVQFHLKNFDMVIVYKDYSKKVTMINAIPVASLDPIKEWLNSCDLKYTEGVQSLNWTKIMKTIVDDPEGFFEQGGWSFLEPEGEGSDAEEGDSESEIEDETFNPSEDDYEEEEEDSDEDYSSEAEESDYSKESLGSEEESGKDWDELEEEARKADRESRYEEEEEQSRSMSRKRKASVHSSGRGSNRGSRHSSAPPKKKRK
Sequence of UniProt P62072 (P62072 whole entry, looked up): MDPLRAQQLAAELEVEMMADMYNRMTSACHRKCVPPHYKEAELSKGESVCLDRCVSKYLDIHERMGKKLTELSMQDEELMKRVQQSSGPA
Sequence of UniProt O75494 (O75494 whole entry, looked up): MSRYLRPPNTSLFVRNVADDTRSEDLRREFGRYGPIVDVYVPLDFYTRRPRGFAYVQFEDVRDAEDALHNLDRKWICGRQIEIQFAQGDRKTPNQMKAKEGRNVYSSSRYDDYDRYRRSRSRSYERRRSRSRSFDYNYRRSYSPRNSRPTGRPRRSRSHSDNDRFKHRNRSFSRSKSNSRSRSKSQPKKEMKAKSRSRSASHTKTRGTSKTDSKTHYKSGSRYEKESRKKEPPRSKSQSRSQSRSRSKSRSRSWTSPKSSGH
Sequence of UniProt Q9NUY8 (Q9NUY8 whole entry, looked up): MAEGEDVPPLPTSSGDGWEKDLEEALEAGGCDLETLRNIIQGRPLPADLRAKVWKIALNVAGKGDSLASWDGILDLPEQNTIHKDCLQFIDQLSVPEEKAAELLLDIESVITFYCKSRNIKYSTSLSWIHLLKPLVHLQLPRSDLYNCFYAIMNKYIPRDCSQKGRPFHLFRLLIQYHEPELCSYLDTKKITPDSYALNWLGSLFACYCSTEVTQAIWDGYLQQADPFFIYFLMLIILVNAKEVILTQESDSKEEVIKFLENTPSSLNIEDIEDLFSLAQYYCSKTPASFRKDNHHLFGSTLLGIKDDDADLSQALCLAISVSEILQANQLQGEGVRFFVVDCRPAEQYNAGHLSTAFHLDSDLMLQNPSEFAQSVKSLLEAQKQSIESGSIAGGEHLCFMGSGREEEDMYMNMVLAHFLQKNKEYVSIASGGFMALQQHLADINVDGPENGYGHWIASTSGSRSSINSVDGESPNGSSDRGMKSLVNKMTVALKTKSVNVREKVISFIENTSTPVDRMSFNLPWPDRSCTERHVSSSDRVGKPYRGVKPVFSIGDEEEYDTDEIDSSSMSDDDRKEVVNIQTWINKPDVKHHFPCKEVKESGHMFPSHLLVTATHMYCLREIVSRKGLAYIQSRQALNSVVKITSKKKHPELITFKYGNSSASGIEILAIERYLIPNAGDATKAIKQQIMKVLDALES
Sequence of UniProt Q16385 (Q16385 whole entry, looked up): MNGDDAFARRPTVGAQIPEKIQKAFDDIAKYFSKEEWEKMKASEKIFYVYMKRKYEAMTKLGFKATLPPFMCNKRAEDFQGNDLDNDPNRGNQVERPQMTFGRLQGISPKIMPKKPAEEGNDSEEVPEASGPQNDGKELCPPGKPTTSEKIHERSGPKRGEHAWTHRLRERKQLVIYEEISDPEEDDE
Sequence of UniProt O95926 (O95926 whole entry, looked up): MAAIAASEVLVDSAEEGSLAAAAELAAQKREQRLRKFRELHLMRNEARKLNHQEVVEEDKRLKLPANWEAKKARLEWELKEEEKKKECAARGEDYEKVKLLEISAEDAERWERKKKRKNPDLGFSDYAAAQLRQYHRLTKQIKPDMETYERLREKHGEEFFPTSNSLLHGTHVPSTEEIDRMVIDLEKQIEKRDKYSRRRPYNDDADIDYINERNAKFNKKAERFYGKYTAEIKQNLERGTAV

Target	log2 fold change (IRAK-1-4 Inhibitor I)	log2 fold change (ibrutinib)	log2 fold change [1]	log2 fold change (ralimetinib)	log2 fold change [2]	log2 fold change [3]	log2 fold change [4]	log2 fold change (pinometostat)	log2 fold change [5]	log2 fold change [6]
SNX2 (UniProt O60749)	0.058	0.043	-0.135	-0.014	-0.154	-0.189	0.079	0.016	0.019	0.03
STAT3 (UniProt P40763)	-0.038	-0.044	0.009	-0.001	-0.08	-0.261 (active)	0.024	0	-0.05	-0.057
SLC25A36 (UniProt Q96CQ1)	0.048	0.066	0.029	0.019	-0.167	-0.03	0.007	0.01	0.108	0.012
SNW1 (UniProt Q13573)	0.004	0.024	0.197	0.021	0.024	0.149	0.075	-0.008	-0.015	0.23 (active)
SP3 (UniProt Q02447)	-0.129	0.003	-0.007	0	0.022	-0.006	0.054	0.026	0.114	0.607 (active)
SPR (UniProt P35270)	0.063	0.04	0.344	0.017	-0.038	0.035	-0.008	-0.053	0.01	0.083
SSX2 (UniProt Q16385)	-0.038	-0.004	-0.006	-0.03	0.022	-0.044	0.123	-0.065	0.021	-1.33 (active)
SRPRB (UniProt Q9Y5M8)	-0.021	0.004	-0.014	0.034	-0.055	-0.036	-0.051	-0.026	-0.109	0.292 (active)
SUPT16H (UniProt Q9Y5B9)	-0.155	-0.139	-0.259	-0.059	-0.174	-0.26	0.083	0.044	-0.015	-1.34 (active)
SSR3 isoform 2 (UniProt Q9UNL2)	0.158	0.029	0.132	0.06	0.031	0.01	-0.049	-0.134	0.036	-0.022
STARD3NL (UniProt O95772)	0.014	-0.023	-0.216	0.038	-0.014	-0.432 (active)	-0.036	0.013	0.007	0.062
SYF2 (UniProt O95926)	-0.063	0.056	0.411 (active)	-0.019	0.049	0.327	0.199	0.072	0.023	0.382 (active)
STOM (UniProt P27105)	-0.039	0.019	-0.018	-0.054	0.004	-0.064	0.14	0.028	0.014	0.039
TERF2IP (UniProt Q9NYB0)	-0.023	-0.009	-0.151	0.038	0.034	-0.147	0.058	0.024	0.007	-0.33 (active)
TFAM (UniProt Q00059)	-0.047	0.03	0.07	0.044	0.043	0.007	0.056	0.05	0.002	-0.414 (active)
TIMM10 (UniProt P62072)	-0.06	0.024	-0.041	-0.145	-0.026	0.047	-0.09	-0.078	0.031	0.174
SLC35A1 (UniProt P78382)	-0.057	0.119	-0.027	-0.049	-0.056	0.066	0.007	-0.055	0.059	0.138
SRSF10 (UniProt O75494)	-0.179	0.07	-0.047	0.185	0.218	0.002	0.102	0.418	0.205	-0.396
SLC27A1 (UniProt Q6PCB7)	0.052	0.064	-0.05	0.001	0.117	-0.035	-0.04	-0.034	0.195	0.04
SRP72 (UniProt O76094)	-0.119	-0.03	-0.025	0.104	-0.121	-0.275	0.062	0.205	-0.026	-0.547 (active)
SNRPB2 (UniProt P08579)	0.067	0.074	0.089	-0.015	0.037	0.213 (active)	0.037	0	-0.012	0.036
SRSF2 (UniProt Q01130)	-0.069	0.016	-0.073	0.01	0.055	0.03	0.09	0.022	0.02	-0.02
SRSF4 (UniProt Q08170)	-0.306	0.069	-0.261	0.125	0.088	-0.174	0.019	0.126	-0.009	-0.379
SPECC1 (UniProt Q5M775)	0.01	-0.068	-0.035	-0.107	0.025	0.08	0.003	-0.25	0.048	-0.01
SPCS2 (UniProt Q15005)	-0.014	-0.037	-0.039	-0.047	-0.016	-0.01	-0.058	-0.062	-0.033	0.002
TBC1D23 (UniProt Q9NUY8)	0.062	-0.02	-0.067	0.002	-0.098	-0.45 (active)	0.071	-0.046	0.055	0.01
SLC25A4 (UniProt P12235)	0.032	0.068	0.016	-0.007	0.009	0.089	0.004	-0.02	-0.031	-0.013
SREK1 isoform 2 (UniProt Q8WXA9)	-0.245	-0.006	-0.497 (active)	0.036	0.026	-0.36	0.005	0.11	0.022	0.08
SLC38A7 (UniProt Q9NVC3)	0.035	0.073	0.092	0.205	-0.085	-0.751 (active)	-0.024	0.033	-0.009	0.007
SSRP1 (UniProt Q08945)	-0.044	-0.037	-0.138	-0.022	-0.008	-0.119	0	-0.036	-0.02	-0.554 (active)
